The source of these data is PMC7862700, “An all-to-all approach to the identification of sequence-specific readers for epigenetic DNA modifications on cytosine”.

Common to all, as to test: DAPPL (digital affinity profiling via proximity ligation, sequencing); 10 mM Tris-HCl pH 7.5, 50 mM NaCl, 1 mM DTT, 4% glycerol, room temperature, 30 min; GST-TFs on glutathione beads, 16-mer random dsDNA library, 0.1% formaldehyde crosslink after washing; high values mean tight binding
Common to all, as to conditions: protein: recombinant; tags: N-terminal GST; dsDNA, one strand shown

One test concerns the target T1, ERF (Homo sapiens, UniProt P50548 1-548).
T1 sequence: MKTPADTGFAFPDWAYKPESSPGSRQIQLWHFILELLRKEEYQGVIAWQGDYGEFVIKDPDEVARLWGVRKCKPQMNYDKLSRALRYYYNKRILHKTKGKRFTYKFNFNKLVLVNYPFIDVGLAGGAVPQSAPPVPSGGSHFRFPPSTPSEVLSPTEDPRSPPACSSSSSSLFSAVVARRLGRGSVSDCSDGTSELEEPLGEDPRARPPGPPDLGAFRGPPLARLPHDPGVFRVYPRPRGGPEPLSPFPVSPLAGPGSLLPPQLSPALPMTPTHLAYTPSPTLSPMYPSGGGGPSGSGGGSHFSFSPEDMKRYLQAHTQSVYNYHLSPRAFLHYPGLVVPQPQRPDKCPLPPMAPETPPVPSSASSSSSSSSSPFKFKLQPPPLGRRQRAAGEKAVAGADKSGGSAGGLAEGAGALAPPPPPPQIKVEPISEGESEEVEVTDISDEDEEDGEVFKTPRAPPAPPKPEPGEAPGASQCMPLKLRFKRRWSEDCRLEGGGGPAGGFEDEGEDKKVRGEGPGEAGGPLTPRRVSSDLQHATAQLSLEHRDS
Put shortly: (§1)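 Pools were built from human transcription factors expressed in yeast as GST fusions, captured on glutathione beads and DNA-barcoded, along with a tag-only sample. Incubation with 200 nmole of a 16-mer random double-stranded DNA library lasted 30 min at room temperature in Tris/NaCl/DTT/glycerol buffer, and was followed by washing, 0.1% formaldehyde crosslinking, proximity ligation, PCR amplification and Illumina NextSeq500 sequencing. Binding signal is the quotient of each hexamer's read frequency for a factor and its frequency for the tag-only sample.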

Another test has as its target T2, ETV3L (Homo sapiens, UniProt Q6ZN32 1-361).
T2 sequence: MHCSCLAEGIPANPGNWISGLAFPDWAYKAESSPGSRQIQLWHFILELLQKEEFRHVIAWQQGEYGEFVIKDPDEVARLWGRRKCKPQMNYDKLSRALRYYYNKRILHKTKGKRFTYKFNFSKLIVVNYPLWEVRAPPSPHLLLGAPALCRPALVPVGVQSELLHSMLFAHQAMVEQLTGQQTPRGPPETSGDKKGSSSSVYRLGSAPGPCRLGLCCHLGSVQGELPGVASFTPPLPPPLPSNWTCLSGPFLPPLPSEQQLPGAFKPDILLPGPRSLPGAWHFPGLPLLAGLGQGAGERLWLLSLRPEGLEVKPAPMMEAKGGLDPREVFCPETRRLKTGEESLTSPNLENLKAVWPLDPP
Put shortly:
as §1

For a further test, the target named is T3, ETS2 (Homo sapiens, UniProt P15036 1-469).
T3 sequence: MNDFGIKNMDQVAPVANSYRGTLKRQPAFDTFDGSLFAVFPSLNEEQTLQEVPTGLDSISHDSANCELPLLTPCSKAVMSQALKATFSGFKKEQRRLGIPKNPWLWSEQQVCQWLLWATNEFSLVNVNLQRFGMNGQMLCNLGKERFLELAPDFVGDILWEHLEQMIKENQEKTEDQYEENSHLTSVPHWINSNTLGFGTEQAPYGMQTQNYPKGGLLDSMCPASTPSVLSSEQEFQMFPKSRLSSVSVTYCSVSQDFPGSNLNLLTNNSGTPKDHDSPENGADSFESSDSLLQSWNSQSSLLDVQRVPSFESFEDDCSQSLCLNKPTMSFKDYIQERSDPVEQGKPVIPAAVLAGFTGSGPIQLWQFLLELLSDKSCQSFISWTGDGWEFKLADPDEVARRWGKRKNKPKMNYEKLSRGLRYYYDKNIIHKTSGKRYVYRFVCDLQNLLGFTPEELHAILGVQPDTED
A digest of the protocol: as §1

The next test has as its target T4, SPDEF (Homo sapiens, UniProt O95238 1-335).
T4 sequence: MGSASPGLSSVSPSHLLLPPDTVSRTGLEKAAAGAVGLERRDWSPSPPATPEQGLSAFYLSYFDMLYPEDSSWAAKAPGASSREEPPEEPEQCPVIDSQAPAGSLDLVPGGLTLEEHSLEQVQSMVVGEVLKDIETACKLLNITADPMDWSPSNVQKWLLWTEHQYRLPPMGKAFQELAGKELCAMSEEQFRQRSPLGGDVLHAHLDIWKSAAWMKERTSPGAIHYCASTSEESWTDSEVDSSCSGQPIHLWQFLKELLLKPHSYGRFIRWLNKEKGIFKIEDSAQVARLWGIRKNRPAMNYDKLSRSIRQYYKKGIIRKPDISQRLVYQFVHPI
Put shortly: as §1

The target of the next test is T5, ETV7 (Homo sapiens, UniProt Q9Y603 1-341).
T5 sequence: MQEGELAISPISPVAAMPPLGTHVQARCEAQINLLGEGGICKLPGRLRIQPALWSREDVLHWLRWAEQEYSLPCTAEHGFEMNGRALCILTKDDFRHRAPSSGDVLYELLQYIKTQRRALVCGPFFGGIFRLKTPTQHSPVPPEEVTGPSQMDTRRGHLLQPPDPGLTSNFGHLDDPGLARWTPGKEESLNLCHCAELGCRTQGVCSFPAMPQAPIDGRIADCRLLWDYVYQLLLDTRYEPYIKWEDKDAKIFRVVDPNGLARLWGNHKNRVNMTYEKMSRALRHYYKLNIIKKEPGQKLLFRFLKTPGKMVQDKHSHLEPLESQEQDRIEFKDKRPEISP
A digest of the protocol: as §1

A further test has as its target T6, ELF5 (Homo sapiens, UniProt Q9UKW6-2 1-255).
T6 sequence: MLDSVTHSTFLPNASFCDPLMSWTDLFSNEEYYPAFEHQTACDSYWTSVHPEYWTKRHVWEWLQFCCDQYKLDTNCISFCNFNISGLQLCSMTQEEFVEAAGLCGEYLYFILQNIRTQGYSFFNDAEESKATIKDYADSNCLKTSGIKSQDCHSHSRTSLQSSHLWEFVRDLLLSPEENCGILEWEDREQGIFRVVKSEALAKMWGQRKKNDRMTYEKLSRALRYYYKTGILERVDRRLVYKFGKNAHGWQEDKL
A digest of the protocol: as §1

A further test deals with T7, ETV3 (Homo sapiens, UniProt P41162-2 1-143).
T7 sequence: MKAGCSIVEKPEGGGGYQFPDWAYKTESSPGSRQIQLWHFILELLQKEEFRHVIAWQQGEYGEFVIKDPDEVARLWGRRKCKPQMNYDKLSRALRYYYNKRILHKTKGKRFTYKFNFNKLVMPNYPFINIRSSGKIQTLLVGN
A digest of the protocol:
as §1

A further test addresses ETV6 (Homo sapiens, UniProt P41212 1-452). A digest of the protocol:
as §1

Chain of ETV6 (P41212 whole entry): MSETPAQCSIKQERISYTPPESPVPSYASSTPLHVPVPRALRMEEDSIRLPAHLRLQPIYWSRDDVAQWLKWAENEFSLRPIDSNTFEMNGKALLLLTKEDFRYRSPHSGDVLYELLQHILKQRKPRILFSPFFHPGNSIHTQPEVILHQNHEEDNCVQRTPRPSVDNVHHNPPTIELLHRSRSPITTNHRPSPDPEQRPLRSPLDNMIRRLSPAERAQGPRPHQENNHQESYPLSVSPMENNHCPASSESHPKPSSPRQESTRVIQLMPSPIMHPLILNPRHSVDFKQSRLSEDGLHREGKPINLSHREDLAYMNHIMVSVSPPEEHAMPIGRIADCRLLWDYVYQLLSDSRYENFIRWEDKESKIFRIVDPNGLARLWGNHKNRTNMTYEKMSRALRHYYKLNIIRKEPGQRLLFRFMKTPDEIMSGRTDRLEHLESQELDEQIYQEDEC

Consider TCCCGT, for which the binding signal with ERF is 1.4 fold enrichment (6-mer frequency, TF over GST control); in the test with ETV3L, 1.29 fold enrichment (6-mer frequency, TF over GST control); in the test with ETS2, 1.34 fold enrichment (6-mer frequency, TF over GST control); with SPDEF, 1.44 fold enrichment (6-mer frequency, TF over GST control); in the test with ETV7, 1.32 fold enrichment (6-mer frequency, TF over GST control); in the test with ELF5, 1.6 fold enrichment (6-mer frequency, TF over GST control). The binding signal with ETV3 was 1.27 fold enrichment (6-mer frequency, TF over GST control); in the test with ETV6, 1.3 fold enrichment (6-mer frequency, TF over GST control).
As to TTGTAG, the binding signal with ERF is 1.14 fold enrichment (6-mer frequency, TF over GST control); with ETV3L, 1.2 fold enrichment (6-mer frequency, TF over GST control); with ETS2, 1.17 fold enrichment (6-mer frequency, TF over GST control); with SPDEF, 1.09 fold enrichment (6-mer frequency, TF over GST control); in the test with ETV7, 1.12 fold enrichment (6-mer frequency, TF over GST control); with ELF5, 1.1 fold enrichment (6-mer frequency, TF over GST control). Moreover, the binding signal in the test with ETV3 was 1.13 fold enrichment (6-mer frequency, TF over GST control); with ETV6, 1.13 fold enrichment (6-mer frequency, TF over GST control).
As to TCTCAT, the binding signal with ERF is 1.26 fold enrichment (6-mer frequency, TF over GST control); with ETV3L it was 1.32 fold enrichment (6-mer frequency, TF over GST control); with ETS2, 1.26 fold enrichment (6-mer frequency, TF over GST control); with SPDEF, 1.33 fold enrichment (6-mer frequency, TF over GST control); with ETV7, 1.11 fold enrichment (6-mer frequency, TF over GST control); with ELF5 it was 1.24 fold enrichment (6-mer frequency, TF over GST control). The binding signal is 1.37 fold enrichment (6-mer frequency, TF over GST control) with ETV3 and 1.14 fold enrichment (6-mer frequency, TF over GST control) with ETV6.
Turning to GCTACC, the binding signal is 1.31 fold enrichment (6-mer frequency, TF over GST control) with ERF; 1.15 fold enrichment (6-mer frequency, TF over GST control) in the test with ETV3L; 1.22 fold enrichment (6-mer frequency, TF over GST control) with ETS2; 1.22 fold enrichment (6-mer frequency, TF over GST control) with SPDEF; 1.27 fold enrichment (6-mer frequency, TF over GST control) with ETV7; 1.24 fold enrichment (6-mer frequency, TF over GST control) with ELF5. Further, the binding signal with ETV3 was 1.24 fold enrichment (6-mer frequency, TF over GST control); with ETV6, 1.16 fold enrichment (6-mer frequency, TF over GST control).
In the case of TCATGC, the binding signal with ERF is 1.13 fold enrichment (6-mer frequency, TF over GST control); with ETV3L, 1.12 fold enrichment (6-mer frequency, TF over GST control); in the test with ETS2, 1.13 fold enrichment (6-mer frequency, TF over GST control); with SPDEF, 1.18 fold enrichment (6-mer frequency, TF over GST control); with ETV7, 1.17 fold enrichment (6-mer frequency, TF over GST control); in the test with ELF5 it was 1.07 fold enrichment (6-mer frequency, TF over GST control). For the same sequence, the binding signal is 1.18 fold enrichment (6-mer frequency, TF over GST control) with ETV3 and 1.11 fold enrichment (6-mer frequency, TF over GST control) with ETV6.
Consider CACATT, for which the binding signal is 1.33 fold enrichment (6-mer frequency, TF over GST control) with ERF; 1.17 fold enrichment (6-mer frequency, TF over GST control) with ETV3L; 1.2 fold enrichment (6-mer frequency, TF over GST control) with ETS2; 1.18 fold enrichment (6-mer frequency, TF over GST control) with SPDEF; 1.18 fold enrichment (6-mer frequency, TF over GST control) with ETV7; 1.13 fold enrichment (6-mer frequency, TF over GST control) in the test with ELF5. The binding signal in the test with ETV3 was 1.12 fold enrichment (6-mer frequency, TF over GST control); with ETV6 it was 1.15 fold enrichment (6-mer frequency, TF over GST control).
On to ATTCTT, for which the binding signal was 1.3 fold enrichment (6-mer frequency, TF over GST control) in the test with ERF; 1.46 fold enrichment (6-mer frequency, TF over GST control) in the test with ETV3L; 1.41 fold enrichment (6-mer frequency, TF over GST control) in the test with ETS2; 1.34 fold enrichment (6-mer frequency, TF over GST control) with SPDEF; 1.54 fold enrichment (6-mer frequency, TF over GST control) in the test with ETV7; 1.4 fold enrichment (6-mer frequency, TF over GST control) with ELF5. In addition, the binding signal is 1.48 fold enrichment (6-mer frequency, TF over GST control) with ETV3 and 1.46 fold enrichment (6-mer frequency, TF over GST control) with ETV6.
